# Data from paper PMC7862700, “An all-to-all approach to the identification of sequence-specific readers for epigenetic DNA modifications on cytosine”.
# Assays:
# Assay in all cases: DAPPL (digital affinity profiling via proximity ligation, sequencing); 10 mM Tris-HCl pH 7.5, 50 mM NaCl, 1 mM DTT, 4% glycerol, room temperature, 30 min; GST-TFs on glutathione beads, 16-mer random dsDNA library, 0.1% formaldehyde crosslink after washing; high values mean tight binding
# FLI1 = molecular target: T1, FLI1 (Homo sapiens, UniProt Q01543 1-452); details: protein: recombinant; tags: N-terminal GST; dsDNA, one strand shown
# T1 sequence: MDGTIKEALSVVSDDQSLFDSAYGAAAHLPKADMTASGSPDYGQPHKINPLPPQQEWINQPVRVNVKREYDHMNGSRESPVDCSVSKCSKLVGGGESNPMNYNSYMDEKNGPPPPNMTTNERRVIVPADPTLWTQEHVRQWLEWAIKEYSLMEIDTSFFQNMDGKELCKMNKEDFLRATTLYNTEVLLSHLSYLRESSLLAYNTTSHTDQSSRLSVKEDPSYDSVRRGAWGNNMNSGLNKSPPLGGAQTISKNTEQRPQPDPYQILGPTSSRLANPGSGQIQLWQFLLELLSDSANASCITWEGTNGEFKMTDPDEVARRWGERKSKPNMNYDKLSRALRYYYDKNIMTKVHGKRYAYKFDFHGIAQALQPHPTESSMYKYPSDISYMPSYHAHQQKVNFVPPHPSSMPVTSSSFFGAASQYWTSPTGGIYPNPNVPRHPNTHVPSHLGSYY
# Procedure, shortened: (§1)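 Human transcription factors carrying a GST fusion were produced in yeast, bound to glutathione beads, tagged with DNA barcodes and pooled together with a tag-only sample. Each pool was held with 200 nmole of a random double-stranded 16-mer DNA library in Tris/NaCl/DTT/glycerol buffer for 30 min at room temperature, then washed, crosslinked in 0.1% formaldehyde, proximity-ligated with BsaI/T4 ligase (1 h, 37 °C), PCR-amplified and sequenced on an Illumina NextSeq500. Binding signal is the read frequency of each hexamer for a given factor divided by its frequency in the tag-only sample.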
# ELK1 = molecular target: T2, ELK1 (Homo sapiens, UniProt P19419 1-428); details: protein: recombinant; tags: N-terminal GST; dsDNA, one strand shown
# T2 sequence: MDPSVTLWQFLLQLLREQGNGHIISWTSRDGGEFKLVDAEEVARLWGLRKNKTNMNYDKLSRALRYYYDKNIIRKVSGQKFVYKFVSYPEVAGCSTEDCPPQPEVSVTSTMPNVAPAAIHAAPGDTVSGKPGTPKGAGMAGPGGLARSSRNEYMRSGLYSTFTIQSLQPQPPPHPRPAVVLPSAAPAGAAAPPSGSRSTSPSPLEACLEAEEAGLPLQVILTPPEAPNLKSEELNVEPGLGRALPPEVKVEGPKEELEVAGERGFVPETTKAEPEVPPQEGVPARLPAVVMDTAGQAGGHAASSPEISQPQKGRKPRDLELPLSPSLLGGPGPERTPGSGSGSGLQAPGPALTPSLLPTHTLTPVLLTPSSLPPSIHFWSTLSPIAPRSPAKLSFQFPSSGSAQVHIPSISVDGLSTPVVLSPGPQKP
# Procedure, shortened: as §1
# GABPA = molecular target: T3, GABPA (Homo sapiens, UniProt Q06546 1-454); details: protein: recombinant; tags: N-terminal GST; dsDNA, one strand shown
# T3 sequence: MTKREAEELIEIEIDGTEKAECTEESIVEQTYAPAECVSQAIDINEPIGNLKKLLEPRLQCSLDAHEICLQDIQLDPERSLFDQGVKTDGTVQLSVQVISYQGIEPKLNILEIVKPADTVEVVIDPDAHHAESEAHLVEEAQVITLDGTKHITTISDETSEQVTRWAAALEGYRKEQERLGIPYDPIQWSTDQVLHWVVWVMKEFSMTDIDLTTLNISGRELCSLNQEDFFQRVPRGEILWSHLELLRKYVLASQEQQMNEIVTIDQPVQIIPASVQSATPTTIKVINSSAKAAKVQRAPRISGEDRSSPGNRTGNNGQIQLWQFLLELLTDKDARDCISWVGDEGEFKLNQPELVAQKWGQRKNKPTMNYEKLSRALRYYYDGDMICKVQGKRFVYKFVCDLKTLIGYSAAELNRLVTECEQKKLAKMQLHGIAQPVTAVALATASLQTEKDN
# Procedure, shortened: as §1
# ERG = molecular target: T4, ERG (Homo sapiens, UniProt P11308 1-479); details: protein: recombinant; tags: N-terminal GST; dsDNA, one strand shown
# T4 sequence: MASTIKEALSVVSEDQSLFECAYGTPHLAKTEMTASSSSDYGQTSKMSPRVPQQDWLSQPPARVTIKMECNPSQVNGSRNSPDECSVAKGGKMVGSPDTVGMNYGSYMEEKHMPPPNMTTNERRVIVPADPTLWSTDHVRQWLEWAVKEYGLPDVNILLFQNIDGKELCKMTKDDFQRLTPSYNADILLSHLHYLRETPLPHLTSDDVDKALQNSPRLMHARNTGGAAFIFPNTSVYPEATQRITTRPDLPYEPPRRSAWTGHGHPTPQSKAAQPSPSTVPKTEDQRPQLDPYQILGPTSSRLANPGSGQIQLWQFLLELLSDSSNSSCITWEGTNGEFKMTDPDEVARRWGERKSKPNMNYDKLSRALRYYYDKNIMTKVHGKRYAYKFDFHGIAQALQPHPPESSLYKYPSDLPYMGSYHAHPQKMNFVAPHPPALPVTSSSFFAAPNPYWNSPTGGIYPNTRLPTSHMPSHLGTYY
# Procedure, shortened: as §1
# ELF1 = ELF1 (Homo sapiens, UniProt P32519 1-619); details: protein: recombinant; tags: N-terminal GST; dsDNA, one strand shown
# ELF1, sequence (P32519 whole entry): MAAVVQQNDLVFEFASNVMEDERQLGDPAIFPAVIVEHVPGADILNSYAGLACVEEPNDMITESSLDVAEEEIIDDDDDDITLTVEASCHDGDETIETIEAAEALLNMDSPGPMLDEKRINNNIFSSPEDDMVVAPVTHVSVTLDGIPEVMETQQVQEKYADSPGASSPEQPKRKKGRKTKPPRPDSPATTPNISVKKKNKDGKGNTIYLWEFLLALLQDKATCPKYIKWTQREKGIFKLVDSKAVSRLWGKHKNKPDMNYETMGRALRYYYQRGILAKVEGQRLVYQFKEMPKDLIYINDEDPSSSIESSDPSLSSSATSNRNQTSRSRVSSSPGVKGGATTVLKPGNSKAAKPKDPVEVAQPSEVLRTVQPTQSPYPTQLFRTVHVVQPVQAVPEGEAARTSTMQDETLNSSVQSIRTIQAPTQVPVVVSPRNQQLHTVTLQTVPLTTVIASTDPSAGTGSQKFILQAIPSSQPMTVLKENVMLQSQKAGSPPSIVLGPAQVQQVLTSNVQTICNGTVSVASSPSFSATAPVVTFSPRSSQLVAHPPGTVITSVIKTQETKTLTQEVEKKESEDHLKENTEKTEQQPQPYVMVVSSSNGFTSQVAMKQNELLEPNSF
# Procedure, shortened: as §1
# EHF = molecular target: T5, EHF (Homo sapiens, UniProt Q9NZC4 1-300); details: protein: recombinant; tags: N-terminal GST; dsDNA, one strand shown
# T5 sequence: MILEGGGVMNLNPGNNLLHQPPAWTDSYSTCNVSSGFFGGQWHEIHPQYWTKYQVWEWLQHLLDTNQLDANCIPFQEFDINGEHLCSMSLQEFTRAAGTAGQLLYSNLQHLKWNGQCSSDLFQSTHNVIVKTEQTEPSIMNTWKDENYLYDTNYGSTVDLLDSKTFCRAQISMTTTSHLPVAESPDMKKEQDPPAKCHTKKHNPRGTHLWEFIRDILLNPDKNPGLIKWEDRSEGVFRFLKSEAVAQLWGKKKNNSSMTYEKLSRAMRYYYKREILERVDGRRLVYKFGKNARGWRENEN
# Procedure, shortened: as §1
# SPI1 = SPI1 (Homo sapiens, UniProt P17947 1-270); details: protein: recombinant; tags: N-terminal GST; dsDNA, one strand shown
# Procedure, shortened: as §1
# SPIB = SPIB (Homo sapiens, UniProt Q01892 1-262); details: protein: recombinant; tags: N-terminal GST; dsDNA, one strand shown
# SPIB, sequence (Q01892 whole entry): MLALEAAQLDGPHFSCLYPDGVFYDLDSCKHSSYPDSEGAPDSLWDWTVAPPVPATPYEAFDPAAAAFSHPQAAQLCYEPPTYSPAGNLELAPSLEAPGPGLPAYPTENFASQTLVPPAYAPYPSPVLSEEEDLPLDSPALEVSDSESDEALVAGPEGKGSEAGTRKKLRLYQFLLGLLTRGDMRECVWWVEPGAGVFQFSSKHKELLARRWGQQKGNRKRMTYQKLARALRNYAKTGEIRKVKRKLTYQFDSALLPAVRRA
# Procedure, shortened: as §1
# ELK3 = molecular target: T6, ELK3 (Homo sapiens, UniProt P41970 1-407); details: protein: recombinant; tags: N-terminal GST; dsDNA, one strand shown
# T6 sequence: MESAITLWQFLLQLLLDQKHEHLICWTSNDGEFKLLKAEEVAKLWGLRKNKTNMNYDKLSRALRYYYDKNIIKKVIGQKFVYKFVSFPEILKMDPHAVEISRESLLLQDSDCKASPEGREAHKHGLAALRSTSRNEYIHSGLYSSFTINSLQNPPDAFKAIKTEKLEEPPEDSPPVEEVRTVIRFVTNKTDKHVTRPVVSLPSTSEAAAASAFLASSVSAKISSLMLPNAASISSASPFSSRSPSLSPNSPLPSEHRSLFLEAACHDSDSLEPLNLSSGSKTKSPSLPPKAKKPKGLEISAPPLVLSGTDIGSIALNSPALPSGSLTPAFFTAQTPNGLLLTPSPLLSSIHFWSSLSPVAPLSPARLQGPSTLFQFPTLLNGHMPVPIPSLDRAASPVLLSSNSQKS
# Procedure, shortened: as §1
# FEV = molecular target: T7, FEV (Homo sapiens, UniProt Q99581 1-238); details: protein: recombinant; tags: N-terminal GST; dsDNA, one strand shown
# T7 sequence: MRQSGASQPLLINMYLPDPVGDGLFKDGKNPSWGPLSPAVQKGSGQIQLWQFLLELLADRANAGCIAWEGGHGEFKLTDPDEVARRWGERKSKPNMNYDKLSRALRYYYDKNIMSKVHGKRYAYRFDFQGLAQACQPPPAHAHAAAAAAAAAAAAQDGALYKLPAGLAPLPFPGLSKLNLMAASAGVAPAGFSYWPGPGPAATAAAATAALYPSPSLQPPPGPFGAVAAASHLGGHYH
# Procedure, shortened: as §1
# ETV5 = ETV5 (Homo sapiens, UniProt P41161 1-510); details: protein: recombinant; tags: N-terminal GST; dsDNA, one strand shown
# ETV5, sequence (P41161 whole entry): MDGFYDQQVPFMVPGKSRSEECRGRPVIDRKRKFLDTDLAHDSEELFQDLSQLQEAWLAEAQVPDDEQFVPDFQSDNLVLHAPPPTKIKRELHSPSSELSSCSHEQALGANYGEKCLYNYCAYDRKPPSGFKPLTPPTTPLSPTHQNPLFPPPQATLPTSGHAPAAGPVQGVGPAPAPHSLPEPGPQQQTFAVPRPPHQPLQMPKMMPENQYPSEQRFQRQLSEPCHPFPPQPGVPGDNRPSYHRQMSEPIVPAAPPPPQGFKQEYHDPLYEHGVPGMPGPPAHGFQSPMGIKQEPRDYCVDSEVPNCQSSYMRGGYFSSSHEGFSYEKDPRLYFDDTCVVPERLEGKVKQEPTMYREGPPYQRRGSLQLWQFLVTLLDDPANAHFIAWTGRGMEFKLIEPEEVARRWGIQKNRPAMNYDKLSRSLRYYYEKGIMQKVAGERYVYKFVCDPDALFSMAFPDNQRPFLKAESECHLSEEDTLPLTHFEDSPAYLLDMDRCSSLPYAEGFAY
# Procedure, shortened: as §1
# HSF1 = HSF1 (Homo sapiens, UniProt Q00613 1-529); details: protein: recombinant; tags: N-terminal GST; chain copies: 3; dsDNA, one strand shown
# HSF1, sequence (Q00613 whole entry): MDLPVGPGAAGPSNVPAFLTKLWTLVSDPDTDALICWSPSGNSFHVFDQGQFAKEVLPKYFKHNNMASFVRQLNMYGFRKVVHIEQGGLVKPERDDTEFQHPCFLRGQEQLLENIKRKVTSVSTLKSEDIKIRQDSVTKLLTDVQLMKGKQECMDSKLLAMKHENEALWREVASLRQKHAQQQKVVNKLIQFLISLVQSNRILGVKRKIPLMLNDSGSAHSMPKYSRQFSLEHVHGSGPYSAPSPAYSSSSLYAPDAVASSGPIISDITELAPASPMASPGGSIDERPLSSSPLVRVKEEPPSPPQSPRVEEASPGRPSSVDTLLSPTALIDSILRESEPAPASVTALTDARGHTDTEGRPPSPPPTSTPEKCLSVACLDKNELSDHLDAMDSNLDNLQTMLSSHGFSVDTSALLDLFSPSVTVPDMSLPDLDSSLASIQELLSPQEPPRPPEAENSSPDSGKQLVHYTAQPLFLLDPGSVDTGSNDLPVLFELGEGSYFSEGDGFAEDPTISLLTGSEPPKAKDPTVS
# Procedure, shortened: as §1
# SPIC = molecular target: T8, SPIC (Homo sapiens, UniProt Q8N5J4 1-248); details: protein: recombinant; tags: N-terminal GST; dsDNA, one strand shown
# T8 sequence: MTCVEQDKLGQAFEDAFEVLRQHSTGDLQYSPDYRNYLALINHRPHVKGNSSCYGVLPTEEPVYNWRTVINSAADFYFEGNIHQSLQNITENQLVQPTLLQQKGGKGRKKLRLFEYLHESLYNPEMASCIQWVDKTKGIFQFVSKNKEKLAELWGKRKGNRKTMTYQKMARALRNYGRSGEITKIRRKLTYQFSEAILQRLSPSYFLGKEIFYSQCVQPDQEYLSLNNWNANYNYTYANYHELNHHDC
# Procedure, shortened: as §1
# ELF4 = ELF4 (Homo sapiens, UniProt Q99607 1-663); details: protein: recombinant; tags: N-terminal GST; dsDNA, one strand shown
# ELF4, sequence (Q99607 whole entry): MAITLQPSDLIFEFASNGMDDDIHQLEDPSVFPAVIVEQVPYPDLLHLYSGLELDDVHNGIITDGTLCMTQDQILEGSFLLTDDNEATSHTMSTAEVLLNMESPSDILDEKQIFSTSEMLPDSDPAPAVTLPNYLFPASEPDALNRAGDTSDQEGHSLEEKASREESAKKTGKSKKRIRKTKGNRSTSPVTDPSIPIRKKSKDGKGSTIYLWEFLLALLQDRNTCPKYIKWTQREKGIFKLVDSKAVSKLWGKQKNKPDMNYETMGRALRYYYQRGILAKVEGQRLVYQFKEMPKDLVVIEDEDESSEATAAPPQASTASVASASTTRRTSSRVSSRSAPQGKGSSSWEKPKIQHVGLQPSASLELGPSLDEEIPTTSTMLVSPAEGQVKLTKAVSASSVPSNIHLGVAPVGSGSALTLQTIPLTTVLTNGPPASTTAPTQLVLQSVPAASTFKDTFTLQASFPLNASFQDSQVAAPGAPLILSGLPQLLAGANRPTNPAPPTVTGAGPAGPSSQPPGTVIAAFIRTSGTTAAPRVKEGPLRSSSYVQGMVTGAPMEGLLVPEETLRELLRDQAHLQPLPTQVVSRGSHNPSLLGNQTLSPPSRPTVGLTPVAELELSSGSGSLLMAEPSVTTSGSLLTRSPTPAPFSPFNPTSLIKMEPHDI
# Procedure, shortened: as §1
# ELK4 = molecular target: T9, ELK4 (Homo sapiens, UniProt P28324-2 1-405); details: protein: recombinant; tags: N-terminal GST; dsDNA, one strand shown
# T9 sequence: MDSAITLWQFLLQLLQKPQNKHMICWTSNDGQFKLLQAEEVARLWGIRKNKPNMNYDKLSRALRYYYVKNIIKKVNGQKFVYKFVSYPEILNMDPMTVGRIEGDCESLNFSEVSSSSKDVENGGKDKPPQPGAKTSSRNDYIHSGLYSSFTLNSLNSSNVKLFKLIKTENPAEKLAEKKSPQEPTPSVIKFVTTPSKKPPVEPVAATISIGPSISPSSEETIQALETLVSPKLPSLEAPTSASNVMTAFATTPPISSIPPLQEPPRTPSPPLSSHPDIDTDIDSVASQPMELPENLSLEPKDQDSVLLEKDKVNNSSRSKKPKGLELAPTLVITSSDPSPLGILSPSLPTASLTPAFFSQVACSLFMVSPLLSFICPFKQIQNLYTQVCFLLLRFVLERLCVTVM
# Procedure, shortened: as §1
# ETV2 = molecular target: T10, ETV2 (Homo sapiens, UniProt O00321 1-342); details: protein: recombinant; tags: N-terminal GST; dsDNA, one strand shown
# T10 sequence: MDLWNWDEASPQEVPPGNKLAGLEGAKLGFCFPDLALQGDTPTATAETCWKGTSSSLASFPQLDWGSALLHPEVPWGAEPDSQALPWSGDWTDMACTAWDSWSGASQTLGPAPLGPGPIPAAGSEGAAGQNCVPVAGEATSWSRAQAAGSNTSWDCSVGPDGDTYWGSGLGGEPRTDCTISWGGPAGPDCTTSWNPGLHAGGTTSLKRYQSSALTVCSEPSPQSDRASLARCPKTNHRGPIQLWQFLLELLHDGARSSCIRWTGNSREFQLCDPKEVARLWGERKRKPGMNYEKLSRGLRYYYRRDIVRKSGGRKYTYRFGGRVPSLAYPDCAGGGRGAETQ
# Procedure, shortened: as §1
# ELF3 = molecular target: T11, ELF3 (Homo sapiens, UniProt P78545 1-371); details: protein: recombinant; tags: N-terminal GST; dsDNA, one strand shown
# T11 sequence: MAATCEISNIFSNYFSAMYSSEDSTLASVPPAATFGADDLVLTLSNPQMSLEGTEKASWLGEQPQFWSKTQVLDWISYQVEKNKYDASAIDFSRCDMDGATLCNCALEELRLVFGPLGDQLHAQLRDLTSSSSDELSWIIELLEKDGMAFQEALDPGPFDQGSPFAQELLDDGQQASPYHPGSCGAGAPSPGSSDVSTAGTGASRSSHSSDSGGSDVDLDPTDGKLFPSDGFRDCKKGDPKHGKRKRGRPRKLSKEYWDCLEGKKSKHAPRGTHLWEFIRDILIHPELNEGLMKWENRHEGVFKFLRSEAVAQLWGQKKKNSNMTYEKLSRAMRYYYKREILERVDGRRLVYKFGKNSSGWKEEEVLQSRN
# Procedure, shortened: as §1
# CRX = CRX (Homo sapiens, UniProt O43186 1-299); details: protein: recombinant; tags: N-terminal GST; dsDNA, one strand shown
# CRX, sequence (O43186 whole entry): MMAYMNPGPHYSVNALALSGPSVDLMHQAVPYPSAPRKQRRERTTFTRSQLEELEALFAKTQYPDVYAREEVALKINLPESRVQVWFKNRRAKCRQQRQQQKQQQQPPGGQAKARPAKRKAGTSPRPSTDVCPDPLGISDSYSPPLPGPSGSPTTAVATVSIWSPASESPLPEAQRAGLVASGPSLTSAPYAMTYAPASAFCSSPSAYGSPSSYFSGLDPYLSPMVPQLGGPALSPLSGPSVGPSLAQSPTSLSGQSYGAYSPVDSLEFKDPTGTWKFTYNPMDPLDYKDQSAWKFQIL
# Procedure, shortened: as §1
# ETV1 = ETV1 (Homo sapiens, UniProt P50549 1-477); details: protein: recombinant; tags: N-terminal GST; dsDNA, one strand shown
# ETV1, sequence (P50549 whole entry): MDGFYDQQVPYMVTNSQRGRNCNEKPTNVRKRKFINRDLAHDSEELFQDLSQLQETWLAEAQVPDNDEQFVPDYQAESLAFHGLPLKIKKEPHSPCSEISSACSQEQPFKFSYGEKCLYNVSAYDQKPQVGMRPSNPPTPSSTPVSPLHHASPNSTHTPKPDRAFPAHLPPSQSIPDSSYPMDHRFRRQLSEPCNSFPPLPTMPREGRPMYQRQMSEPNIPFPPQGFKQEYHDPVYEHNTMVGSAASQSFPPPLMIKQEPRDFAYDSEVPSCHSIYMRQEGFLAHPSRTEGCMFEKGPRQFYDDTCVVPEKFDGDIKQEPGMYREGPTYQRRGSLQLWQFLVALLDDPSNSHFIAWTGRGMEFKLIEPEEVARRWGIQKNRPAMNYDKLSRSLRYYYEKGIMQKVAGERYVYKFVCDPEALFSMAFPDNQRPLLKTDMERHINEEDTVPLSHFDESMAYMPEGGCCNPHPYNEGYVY
# Procedure, shortened: as §1
sequence,measurement,setting,value
AACTAA,binding signal,FLI1,"1.39 fold enrichment (6-mer frequency, TF over GST control)"
same,binding signal,ELK1,"1.27 fold enrichment (6-mer frequency, TF over GST control)"
same,binding signal,GABPA,"1.38 fold enrichment (6-mer frequency, TF over GST control)"
same,binding signal,ERG,"1.33 fold enrichment (6-mer frequency, TF over GST control)"
same,binding signal,ELF1,"1.42 fold enrichment (6-mer frequency, TF over GST control)"
same,binding signal,EHF,"1.42 fold enrichment (6-mer frequency, TF over GST control)"
same,binding signal,SPI1,"1.38 fold enrichment (6-mer frequency, TF over GST control)"
same,binding signal,SPIB,"1.41 fold enrichment (6-mer frequency, TF over GST control)"
same,binding signal,ELK3,"1.4 fold enrichment (6-mer frequency, TF over GST control)"
same,binding signal,FEV,"1.35 fold enrichment (6-mer frequency, TF over GST control)"
same,binding signal,ETV5,"1.39 fold enrichment (6-mer frequency, TF over GST control)"
same,binding signal,HSF1,"1.44 fold enrichment (6-mer frequency, TF over GST control)"
same,binding signal,SPIC,"1.3 fold enrichment (6-mer frequency, TF over GST control)"
same,binding signal,ELF4,"1.45 fold enrichment (6-mer frequency, TF over GST control)"
same,binding signal,ELK4,"1.3 fold enrichment (6-mer frequency, TF over GST control)"
same,binding signal,ETV2,"1.24 fold enrichment (6-mer frequency, TF over GST control)"
same,binding signal,ELF3,"1.3 fold enrichment (6-mer frequency, TF over GST control)"
same,binding signal,CRX,"1.84 fold enrichment (6-mer frequency, TF over GST control)"
same,binding signal,ETV1,"1.39 fold enrichment (6-mer frequency, TF over GST control)"
